The test system of the assay is T1, NDR1.
T1 construct: gene STK38
The conditions noted are these: Compound Concentration (nM):1000.
For `CCn1c(-c2nonc2N)nc2c(C#CC(C)(C)O)nc(OCCNC)cc21.Cl` [GSK949675], the “Percent Control” value is given as 87%.
For `Cl.O=S1CCN(Cc2ccc(-c3ccc4ncnc(Nc5ccc(OCc6ccccc6)c(F)c5)c4c3)o2)CC1` [GW576924A] the value was 99%; for `CCS(=O)(=O)c1ccc(OC)c(Nc2ncc(-c3cccc(OC)c3)o2)c1` [GW580509X], 100%.
The result for `Cl.c1ccc(Cc2nc3ccc(Nc4ncnc5ccccc45)cc3[nH]2)cc1` [GR269666A] reads 100%.
`NS(=O)(=O)c1ccc(N/N=C2\C(=O)Nc3ccc(C(=O)NCCc4c[nH]cn4)cc32)cc1` [GW300660X]: the “Percent Control” value worked out at 77%.
The result for `C/C(Nc1ccc(S(N)(=O)=O)cc1)=C1/C(=O)Nc2ccccc21` [GW335962X] reads 65%; that for `COc1ccccc1-c1cc(/C=C2\C(=O)Nc3ncc(Br)cc32)cc(Br)c1O` [GW442130X], 97%.
With `NS(=O)(=O)c1ccc(N/N=C2\C(=O)Nc3ccc(-c4cnco4)cc32)cc1` [GW276655], the “Percent Control” value was 67%.
For `CN(C)CCNC(=O)Nc1ccc(N(C)c2ccnc(Nc3ccc(CS(C)(=O)=O)cc3)n2)cc1.Cl` [GW830900A] the value was 86%; for `COc1ccc2[nH]c3c4[nH]c5ccc(OC)cc5c4c4c(c3c2c1)C(=O)NC4=O` [GW296115X], 57%; for `COc1cc2ncnc(Nc3ccc4c(cnn4Cc4ccccc4)c3)c2cc1OC.Cl` [GW282449A], 100%.
The result for `NS(=O)(=O)c1ccc(N/N=C2\C(=O)Nc3ccc(Cl)cc32)cc1` [GW280670X] reads 91%.
Consider `CN1CCN(C(=O)c2ccc(NC(=O)Nc3ccc(N(C)c4ccnc(Nc5ccc(CS(C)(=O)=O)cc5)n4)cc3)cc2)CC1.Cl` [GW830263A], for which the “Percent Control” value worked out at 54%.
The result for `COC(=O)Nc1nc2ccc(Oc3ccc(NC(=O)Nc4cc(C(F)(F)F)ccc4F)cc3)cc2s1.Cl` [GW693917A] reads 86%; that for `COc1ccc2cc(-c3c(-c4ccncc4)nc(-c4ccc(S(C)(=O)=O)cc4C)n3C)ccc2c1` [SB-633825], 77%; that for `COc1cc(C=NNc2ncnc3c2cnn3-c2ccccc2)ccc1O` [GW513184X], 100%.
The result for `COc1cccc(-n2ncc3c(N/N=C/c4ccncc4)ncnc32)c1` [GW784752X] reads 96%; that for `COc1cc(N2CCN(C(C)C)CC2)ccc1Nc1nc(Nc2ccc(F)cc2C(=O)NC[C@@H](O)CO)c2cc[nH]c2n1` [GSK1392956A], 99%; that for `CC(C)COC(=O)c1ccc2c(c1)/C(=C/Nc1ccc(S(N)(=O)=O)cc1)C(=O)N2` [GW416981X], 66%.
The result for `CC1=C(C(=O)Nc2ccc3[nH]ncc3c2)C(c2ccc3ccccc3c2)CC(=O)N1` (stereo not drawn) [GSK270822A] reads 28%; that for `NS(=O)(=O)c1ccc(Nc2ncc(-c3ccccc3)o2)cc1` [GW572399X], 83%; that for `CC1=C(C(=O)Nc2ccc3[nH]ncc3c2)C(c2ccc(Cl)c(Cl)c2)CC(=O)N1` (stereo not drawn) [GSK299115A], 21%.
As to `NS(=O)(=O)c1ccc(N/N=C2\C(=O)Nc3ccc(C(=O)NCc4ccncc4)cc32)cc1` [GW300657X], the “Percent Control” value is recorded as 76%.
For `CCc1ccc(Oc2nccc(-c3c(-c4ccc(F)cc4)ncn3C3CCNCC3)n2)cc1` [SB-242719] the value was 92%; for `Cl.O=C(Nc1ccc(Oc2ccc3[nH]c(NC(=O)c4ccccc4)nc3c2)cc1)Nc1cc(C(F)(F)F)ccc1F` [GW709042A], 100%.
The result for `COc1cccc(-c2c[nH]c3c(N/N=C/c4ccncc4)ncnc23)c1` [GW814408X] reads 93%.
For `CCS(=O)(=O)c1ccc(OC)c(Nc2ncc(-c3cccc(F)c3)o2)c1` [GW621970X] the value was 100%; for `Cc1cc(O)cc(C)c1/C=C/c1cncc(C(N)=O)c1` [GW435821X], 99%.
Consider `Cl.O=C(Nc1ccc(Oc2ccc3[nH]c(NC(=O)c4ccco4)nc3c2)cc1)Nc1cc(C(F)(F)F)ccc1F` [GW683134A], for which the “Percent Control” value is 100%.
As to `O=C(Nc1n[nH]c2nc(-c3ccc(O)cc3)c(Br)cc12)C1CC1` [SB-725317], the “Percent Control” value was 100%.
For `COc1cc2ncn(-c3cc(O[C@H](C)c4ccccc4Cl)c(C(N)=O)s3)c2cc1OC` [GSK237701A] the value was 84%.
For `COc1ccc(COc2ccc(Cc3cnc(N)nc3N)cc2OC)cc1` [GW632580X] the value was 93%; for `O=C1Nc2ccc(C(=O)c3ccco3)cc2C1=Cc1cc(Cl)c(O)c(Cl)c1` [GW406108X], 95%.

These data come from PMC7826789 (International Journal of Molecular Sciences, 2021).
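Also: KINOMEscan scanMAX binding as percent activity remaining versus control; lower means stronger binding.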
